Assay [1] in a line: NCI Yeast Anticancer Drug Screen. Data for the rad50 strain (AID 155).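 Also: 0% = growth of vehicle-only cultures of the same strain.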 The conditions noted are these: S. cerevisiae rad50 strain growth inhibition; at 50.0 µM; stronger effect = higher value. A digest of the protocol:
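DNA repair mutant yeast, compound exposure, growth read-out; inhibition is taken relative to vehicle.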

The nature of assay [2]: NCI Yeast Anticancer Drug Screen. Data for the mec2-1 strain (AID 157). Particulars: S. cerevisiae mec2-1 strain, at 50.0 µM, stronger effect = higher value. In outline:
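Readout is yeast growth inhibition, normalised to vehicle-treated controls, in the mec2-1 strain exposed to compound.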

Assay [3] is described as follows: NCI Yeast Anticancer Drug Screen. Data for the sgs1 mgt1 strain (AID 161).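 Also: 0% = growth of cultures given vehicle only.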 The conditions noted are these: S. cerevisiae sgs1 mgt1 strain, at 50.0 µM, stronger effect = higher value. A digest of the protocol: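 Percent growth inhibition was derived by comparing compound-exposed mutant yeast with vehicle-exposed cultures. The strain carries alterations in DNA damage repair.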

Assay [4] can be described thus: NCI Yeast Anticancer Drug Screen. Data for the cln2 rad14 strain (AID 165).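 Also: 0% = growth equal to vehicle treated cultures.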 Particulars: S. cerevisiae cln2 rad14 strain, at 50.0 µM, stronger effect = higher value. A digest of the protocol: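 Relative to vehicle controls, growth inhibition of compound-treated cln2 rad14 yeast was recorded.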
Assay [5] is described as follows: NCI Yeast Anticancer Drug Screen. Data for the bub3 strain (AID 167). Particulars: S. cerevisiae bub3 mutant strain, at 50.0 µM, stronger effect = higher value. A digest of the protocol: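 In this screen, a yeast mutant lacking normal mitotic checkpoint function is challenged with compound. Relative growth versus vehicle gives the inhibition value.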
A short description of assay [6]: NCI Yeast Anticancer Drug Screen. Data for the mlh1 rad18 strain (AID 175). Particulars: S. cerevisiae mlh1 rad18 strain growth inhibition; at 50.0 µM; stronger effect = higher value. In outline:
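Test agents were incubated with a yeast strain of defined genotype (DNA damage repair defect). Inhibition of growth was derived by comparison with vehicle-exposed cultures.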

Molecules are shown by their SMILES. About 79,000 compounds went through this panel and 15% of them were active in at least one assay; those are over-represented in the sample as a whole. A number with no mark means an inactive call. The source made the active and inactive calls. Rule as the data show it: active = growth inhibition above about 70%; inactive = the rest.

Regarding `COP(=O)(OC)C1(C(C)(C)C)CO1` (centres undefined), the growth inhibition in assay [1] was -1.75%; in assay [2], -4.9%; in assay [3], 0.65%; in assay [4], -23.1%; in assay [5], -11.6%; in assay [6] it was 0.5%.
Regarding `Cc1nc2ccc(Br)cc2c(=O)n1-c1ccc(N)cc1`, the growth inhibition in assay [1] is -25.9%; in assay [2], -2.4%; in assay [3], -28.1%; in assay [4], 16.2%; in assay [5], -8.2%; in assay [6] it was 5.8%.
For `NC(=O)NNC(=O)C(Cl)(Cl)Cl`, the growth inhibition in assay [1] is -0.45%; in assay [2] it was -8.55%; in assay [3], 5.6%; in assay [4], -63.3%; in assay [5], -4.65%; in assay [6] it was -14.2%.
In the case of `O=[N+]([O-])c1ccccc1-c1ccccc1`, the growth inhibition in assay [1] is 24.3%; in assay [2], -27.8%; in assay [3] it was 7.05%; in assay [4], 13.2%; in assay [5], -21.8%; in assay [6] it was 2.25%.
`O=C(OCC1CCCN2CCCCC12)c1cccnc1` (centres undefined): the growth inhibition in assay [1] was 7.7%; in assay [2], -10.8%; in assay [3] it was -28.3%; in assay [4], 14.9%; in assay [5] it was -8.5%; in assay [6], -25.3%.
In the case of `CCCC1NCCOC1(O)c1ccccc1` (centres undefined), the growth inhibition in assay [1] was -11.2%; in assay [2] it was -8.35%; in assay [3], -1%; in assay [4] it was -16.4%; in assay [5], 3.35%; in assay [6] it was -33.8%.
Take `CCCCCCCCCCC(O)C1CCC(C(O)CCC(O)C2CCC(CCCCCCC[C@H](O)CC3=C[C@@H](C)OC3=O)O2)O1` (some centres undefined): the growth inhibition in assay [1] was 31.4%; in assay [2], 6.55%; in assay [3] it was 1.55%; in assay [4] it was 12.9%; in assay [5], 19.1%; in assay [6], 27.2%.
For the molecule `C1CC[N-]CC1.CC(=N\O)/C(C)=N/O.CC(=N\O)/C(C)=N/O.N#C[CH-]CC#N.[Co+2]`, the growth inhibition in assay [1] was 31.4%; in assay [2], 19.2%; in assay [3] it was 25.3%; in assay [4], -19.4%; in assay [5], 28.5%; in assay [6], 38.9%.
`CC(C)CCC[C@@H](C)[C@H]1CC[C@H]2[C@@H]3CC[C@H]4C[C@H]5N[C@H]5C[C@]4(C)[C@H]3CC[C@]12C`: the growth inhibition was 10.6% in assay [1]; -21.8% in assay [2]; 5.2% in assay [3]; -3.55% in assay [4]; -9.6% in assay [5]; 0.1% in assay [6].
With `Cc1cc(NC(=O)CCc2ccc(N3C(N)=NC(N)=NC3(C)C)cc2Cl)ccc1S(=O)(=O)F`, the growth inhibition was 72.5% (active) in assay [1]; 94.1% (active) in assay [2]; 94.7% (active) in assay [3]; 4.55% in assay [4]; 54% in assay [5]; 83.3% (active) in assay [6].
On to `CCCC(Br)C(=O)OCC` (centres undefined), for which the growth inhibition is 13.6% in assay [1]; 4.35% in assay [2]; -8.1% in assay [3]; 0.15% in assay [4]; 0.25% in assay [5]; 9.1% in assay [6].
As to `C=CCc1c[nH]c(=S)[nH]c1=O.[Hg]`, the growth inhibition in assay [1] is 99.1% (active); in assay [2], 98.8% (active); in assay [3], 98.8% (active); in assay [4], 98.8% (active); in assay [5], 99% (active); in assay [6], 98.8% (active).
`CCOC(=O)C(CCc1ccc(N(CCCl)CCCl)cc1)(NC(C)=O)C(=O)OCC`: the growth inhibition in assay [1] is 1.5%; in assay [2], -32.6%; in assay [3], 8.65%; in assay [4], -4.35%; in assay [5], -16.8%; in assay [6], -39.9%.
In the case of `C[C@]12CC[C@H](O)C[C@H]1CC[C@@H]1[C@@H]2CC[C@]2(C)[C@@H](C3=CC(=O)OC3)[C@@H](O)C[C@]12O`, the growth inhibition in assay [1] is -6.05%; in assay [2], -15.8%; in assay [3], 2.35%; in assay [4] it was -16.8%; in assay [5], -0.15%; in assay [6] it was 8.1%.
As for `O=C(c1ccccc1)C1C(C(=O)c2ccccc2)N1C1CCCCC1` (centres undefined), the growth inhibition in assay [1] was 81.8% (active); in assay [2], 32%; in assay [3] it was 14.8%; in assay [4], 2.3%; in assay [5], 84.5% (active); in assay [6] it was 80.8% (active).
As to `Cc1cc(Cc2cc(C)c(NC(=O)C(=O)C3C(=O)NC(=S)NC3=O)c(C(C)C)c2)cc(C(C)C)c1NC(=O)C(=O)C1C(=O)NC(=S)NC1=O`, the growth inhibition in assay [1] is -20.6%; in assay [2], -8%; in assay [3] it was -18.9%; in assay [4], 21.6%; in assay [5] it was 8.55%; in assay [6], -11.7%.
Consider `COc1ccc2c(c1OC)CC(N)C2O` (centres undefined), for which the growth inhibition in assay [1] is 9%; in assay [2], 3.55%; in assay [3], 7.8%; in assay [4] it was 4.3%; in assay [5] it was 15.2%; in assay [6], 3.25%.
With `COc1ccc2c(c1)C(=O)C(N)C2` (centres undefined), the growth inhibition in assay [1] was 2%; in assay [2] it was 1.95%; in assay [3] it was 0.5%; in assay [4] it was -21.6%; in assay [5], 7.4%; in assay [6] it was 20.1%.
As for `NC(=NCCCC(NCc1ccccc1)C(=O)O)N[N+](=O)[O-]` (centres undefined), the growth inhibition in assay [1] was 16.3%; in assay [2], 17.6%; in assay [3], 16.6%; in assay [4], 16.9%; in assay [5], 6.85%; in assay [6], 16.1%.
In the case of `O=C(NP(=O)(N1CC1)N1CC1)c1cc(I)ccc1I`, the growth inhibition was -2.1% in assay [1]; -1.7% in assay [2]; 1.25% in assay [3]; -27.7% in assay [4]; 12.9% in assay [5]; -14.3% in assay [6].
Consider `CCCCOC(=O)c1ccccc1N`, for which the growth inhibition in assay [1] was -4.3%; in assay [2] it was -15.5%; in assay [3], -4.2%; in assay [4] it was -1.85%; in assay [5], 0.2%; in assay [6], -3.6%.
Turning to `O.O.O=Cc1ccccc1O.O=Cc1ccccc1O.[Ni]`, the growth inhibition was 47.1% in assay [1]; 52.4% in assay [2]; 64.7% in assay [3]; 17.1% in assay [4]; 51.5% in assay [5]; 76.9% (active) in assay [6].
For `COc1ccc(N=NC(=O)NC(CC(C)C)C(=O)NCC(=O)O)cc1` (centres undefined), the growth inhibition in assay [1] was -0.8%; in assay [2], 2.45%; in assay [3], 10.4%; in assay [4], 28.8%; in assay [5], 5.35%; in assay [6] it was 5.35%.
Regarding `CCOC(=O)C1OC(C2(C)OC3(OC4(C=CC3O)OC(C(C)C(=O)C(C)C(O)C(C)CC(C)c3c(Cl)cc(C)c(O)c3C(=O)O)C(C)CC4C)C(C)C2OC)CC1O` (centres undefined), the growth inhibition in assay [1] was -12.7%; in assay [2], -27%; in assay [3], -6.95%; in assay [4], 22.9%; in assay [5] it was 5.9%; in assay [6], 5.75%.
As for `O=C1c2c(ccc3ccccc23)CN2CCCCC12` (centres undefined), the growth inhibition in assay [1] is 42.2%; in assay [2], 19.6%; in assay [3], 61.9%; in assay [4], 14%; in assay [5] it was 40.4%; in assay [6], 45.2%.
`COc1ccc(C=C2C(=O)NC(=O)NC2=O)cc1OC`: the growth inhibition in assay [1] was 10.7%; in assay [2], -0.6%; in assay [3], 22.2%; in assay [4] it was 8.8%; in assay [5] it was -11.8%; in assay [6], 23.9%.
As for `O=C(O)CN(CCN(CC(=O)O)CC(=O)O)CC(=O)O.[Co+2]`, the growth inhibition in assay [1] is 0.25%; in assay [2], -3.85%; in assay [3], 13.2%; in assay [4], 19.1%; in assay [5], 16.4%; in assay [6], 7.45%.
On to `Nc1ccc([N+](=O)[O-])cc1Cl`, for which the growth inhibition is 11.8% in assay [1]; -7.3% in assay [2]; 45.2% in assay [3]; 19% in assay [4]; 12.9% in assay [5]; 34% in assay [6].
Turning to `C/C=C1\CN2CC[C@H]1C[C@H]2[C@H](O)c1ccnc2ccc(NCCO)cc12`, the growth inhibition in assay [1] was 11.6%; in assay [2], 7.8%; in assay [3] it was 5.95%; in assay [4] it was 22.7%; in assay [5] it was -1.65%; in assay [6], 36.9%.

For the origin of these results see PubChem BioAssay (NCI).
